This note sets out measurements from PubChem BioAssay AID623911 (Vanderbilt High Throughput Screening Facility, 2012).

In all, about 2,100 compounds went through this assay and about 770 (37%) were called active. This is one part of the list. Unmarked numbers belong to inactive results.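 Rule for the calls: active = by-eye trace score of 1 for enhancers or -1 for inhibitors, so actives lie on both sides (some results past the limit were not filed as active); inactive = score 0, or 3 fluorescent, or 4 baseline rise.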

Sequence of G protein-activated inward rectifier potassium channel 2 (Homo sapiens) + G protein-activated inward rectifier potassium channel 1 (Homo sapiens) (P48051 whole entry, looked up): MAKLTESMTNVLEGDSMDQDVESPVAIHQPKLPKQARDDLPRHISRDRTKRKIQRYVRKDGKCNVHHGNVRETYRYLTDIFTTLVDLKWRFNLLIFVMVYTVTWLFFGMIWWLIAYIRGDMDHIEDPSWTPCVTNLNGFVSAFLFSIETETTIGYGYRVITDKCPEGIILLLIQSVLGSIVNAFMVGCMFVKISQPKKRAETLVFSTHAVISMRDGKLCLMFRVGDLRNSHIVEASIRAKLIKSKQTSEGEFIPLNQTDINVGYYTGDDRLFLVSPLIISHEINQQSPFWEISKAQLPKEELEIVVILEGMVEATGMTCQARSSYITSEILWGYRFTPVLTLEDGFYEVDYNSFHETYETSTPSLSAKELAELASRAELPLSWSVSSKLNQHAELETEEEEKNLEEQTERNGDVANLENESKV
Sequence of G protein-activated inward rectifier potassium channel 2 (Homo sapiens) + G protein-activated inward rectifier potassium channel 1 (Homo sapiens) (P48549 whole entry, looked up): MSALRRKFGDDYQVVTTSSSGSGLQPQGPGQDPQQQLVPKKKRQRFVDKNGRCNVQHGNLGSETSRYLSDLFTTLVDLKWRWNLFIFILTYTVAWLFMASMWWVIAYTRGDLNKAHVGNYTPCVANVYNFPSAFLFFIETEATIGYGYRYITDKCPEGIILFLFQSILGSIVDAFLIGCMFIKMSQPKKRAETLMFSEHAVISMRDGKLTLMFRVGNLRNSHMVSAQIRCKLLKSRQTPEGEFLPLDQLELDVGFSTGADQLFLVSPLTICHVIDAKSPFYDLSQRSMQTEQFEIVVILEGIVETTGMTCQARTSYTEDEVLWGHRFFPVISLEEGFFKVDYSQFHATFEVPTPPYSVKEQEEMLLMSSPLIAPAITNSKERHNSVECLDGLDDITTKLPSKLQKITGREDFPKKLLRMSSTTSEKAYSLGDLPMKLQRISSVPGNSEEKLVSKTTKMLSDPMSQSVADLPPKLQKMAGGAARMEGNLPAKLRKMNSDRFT

The assay concerns the target G protein-activated inward rectifier potassium channel 2 (Homo sapiens) + G protein-activated inward rectifier potassium channel 1 (Homo sapiens) (UniProt P48051+P48549). As to the kind of experiment: GIRK1/2 thallium flux modulators, retest, confirmation, cell-based, HEK293 rmGlu8/hGIRK1/2, FluoZin-2 (AID 623911). Particulars: HEK293 rmGlu8/hGIRK1/2, thallium flux FluoZin-2; actives lie on both sides; glutamate co-added at its EC20 level.
As to `Cc1cccc(N2C(N)=NC(N)=NC23CCCCC3)c1`, the manual score was 0.

Take `NC(=O)SCC(=O)Nc1cccc(Cl)c1`: the manual score is 1 (active).

For `CCCCn1c(O)c(N=Nc2ccccn2)c2ccccc21`, the manual score was 0.

As for `COc1ccc(-c2nnc(NC(=O)c3ccc(S(=O)(=O)N4CCCc5ccccc54)cc3)o2)cc1`, the manual score is 0.

Consider `Fc1ccc(NC(=S)N/N=C/c2ccc(F)c(F)c2)c(F)c1`, for which the manual score is 1 (active).

In the case of `Cc1ccccc1-c1nc(CN2CCC(C(=O)NCCCN3CC(C)CC(C)C3)CC2)c(C)o1` (stereo not drawn), the manual score was -1 (active).

Consider `CC(C)N=c1scc(-c2cccs2)n1/N=C/c1ccc(O)c(O)c1O`, for which the manual score is 0.

For the compound `CS(=O)(=O)N(CCc1ccccc1)CC(=O)NCc1ccc2c(c1)OCO2`, the manual score is 0.

Turning to `COC(=O)COc1ccc(S(=O)(=O)Nc2ccccc2C(=O)OC)cc1`, the manual score is 0.

Regarding `CN(C)CCCOc1ccc(C(C)(C)c2ccccc2)cc1`, the manual score is 0.

For the compound `Cc1cc(C)n(CC(=O)O)n1`, the manual score is 0.

Consider `CCCCn1c(-c2csc3c2CCCC3)n[nH]c1=S`, for which the manual score is -0.5.

`Cc1ccccc1C(=O)Nc1nc(=S)ss1`: the manual score was 0.

On to `O=C(NC(=S)N1CCN(c2ccc(F)cc2)CC1)C12CC3CC(CC(C3)C1)C2`, for which the manual score was 0.

Consider `COC(=O)c1[nH]c2ccc(C)cc2c1NC(=O)CCN1CCN(Cc2ccc3c(c2)OCO3)CC1`, for which the manual score is -1 (active).

For `Cc1ccccc1CNS(=O)(=O)c1ccc2c(c1)OCCO2`, the manual score is -1 (active).

Turning to `Cc1ccc(-n2[nH]c(C)c(C=Nc3cc(C)ccn3)c2=O)cc1`, the manual score is 0.

`COc1ccc(S(=O)(=O)NCCC(=O)NC2CCCCCCC2)cc1`: the manual score was 0.

`CC1=NCCN1S(=O)(=O)c1cc(Cl)ccc1Cl`: the manual score is 0.

Turning to `CCN(CC)CCN1C(=O)c2oc3ccccc3c(=O)c2C1c1ccc(F)cc1` (stereo not drawn), the manual score is 0.

As to `Cc1ccc(/C=N\NC(=O)c2cc([N+](=O)[O-])cc([N+](=O)[O-])c2)o1`, the manual score is 0.

`CCOC(=O)C(CC)n1cnc2c(nnn2-c2ccc(OC)cc2)c1=O` (stereo not drawn): the manual score is 0.

As to `COC(=O)c1c(NS(=O)(=O)c2cccs2)sc2c1CCCC2`, the manual score was 1 (active).

On to `Cc1cccc(NC(=O)NC(C)CCc2ccccc2)c1` (stereo not drawn), for which the manual score was 1 (active).

Take `CCC(C)(C)NC(=O)C(c1ccc(F)cc1)N(Cc1ccco1)C(=O)c1cnccn1` (stereo not drawn): the manual score was 0.

Consider `CC(C)(C)c1ccc(OCCON2C(=O)CCC2=O)c(Cl)c1`, for which the manual score is 0.

Turning to `CCOC(=O)C1CCN(C(=O)N(C)C)CC1`, the manual score is 0.

Regarding `CC(C)CC(=O)CN1C(=O)C2(OCCO2)c2ccccc21`, the manual score was 0.

For `CC(C)Cn1cnc2c(c(-c3ccccc3)c(-c3ccccc3)n2Cc2ccco2)c1=N`, the manual score is -1 (active).

Turning to `Oc1[nH]c2ccccc2c1N=NC(=S)NCC1CCCO1` (stereo not drawn), the manual score was 0.5.

Regarding `O=C(Nc1cccc(-c2nnc(-c3ccccc3)o2)c1)C1CCCO1` (stereo not drawn), the manual score was 0.

Turning to `COCCn1c(CN(Cc2ccccc2)Cc2ccccc2)nc2c1c(=O)n(C)c(=O)n2C`, the manual score was -1 (active).

On to `COc1ccc(-c2onc(C)c2-c2ccc(C(=O)OC(C)C)o2)c(O)c1`, for which the manual score was 0.

For `CCN=c1scc(-c2ccco2)n1/N=C/c1ccc(O)cc1`, the manual score is 0.

Consider `Cc1ccc(/C=N/n2c(-c3cccs3)n[nH]c2=S)cc1`, for which the manual score is 1 (active).

As for `CCN(CC)CC(O)COc1ccccc1C(=O)CCc1ccccc1` (stereo not drawn), the manual score was -1 (active).

With `CCOC(=O)c1oc2nc(C(C)C)c3c(c2c1N)CC(C)(C)OC3`, the manual score was 0.

Regarding `CC(Oc1ccc(Cl)cc1)C(=O)NNC(=S)NC(=O)c1ccco1` (stereo not drawn), the manual score was 1 (active).

Turning to `COC(=O)c1ccc(CSc2nc3c(c(=O)n2-c2ccc(F)cc2)SCC3)o1`, the manual score is 0.

Consider `CCn1c(SCC(N)=O)nc2c(c1=O)C1(CCCC1)Cc1ccccc1-2`, for which the manual score was 0.

As to `CC1CCc2c(sc(NS(=O)(=O)c3ccccc3)c2C(=O)OC(C)C)C1` (stereo not drawn), the manual score was 0.

With `CCCCN(CCCC)C(=S)NC(=O)C(C)(C)C`, the manual score is 1 (active).

As to `CC(C)(C)c1nn(-c2ccccc2)c2[nH]c(=O)c(CNCc3ccc4c(c3)OCO4)cc12`, the manual score is 0.

For the compound `COc1ccccc1NC(=O)c1ccc(S(=O)(=O)N2CCCC2)cc1`, the manual score was 0.

For `CC(=O)c1sc(NC(=O)c2cc(-c3ccccc3)nn2-c2ccccc2)nc1C`, the manual score was 1 (active).

Take `S=c1nc[nH]c2c1sc1nc(-c3ccccc3)c3c(c12)CCCC3`: the manual score was 1 (active).

`Fc1ccc(/C=N/n2c(-c3cccs3)n[nH]c2=S)cc1`: the manual score is 1 (active).

Take `O=C(O)CCC(=O)NC1CCCCCCC1`: the manual score was 0.

Turning to `Brc1ccccc1C1=Nn2c(nnc2-c2ccccc2)SC1`, the manual score is -1 (active).

On to `CC12CCC(C(=O)N(CSC(=S)N/N=C\c3ccccc3Cl)C1=O)C2(C)C` (stereo not drawn), for which the manual score was 0.5.

As for `O=C(NC(=S)Nc1ccccc1N1CCOCC1)c1cccs1`, the manual score was 0.

With `Cc1cc(C)nc(N(C#N)Cc2ccc(Br)cc2)n1`, the manual score was -1 (active).

`O=C(Nc1nnc(-c2ccccc2Cl)o1)c1ccc(S(=O)(=O)N2CCCCCC2)cc1`: the manual score is 1 (active).

For `CC12CC3CC(C)(C1)CC(C(=O)NC(=S)N1CCOCC1)(C3)C2`, the manual score is 0.5.

Regarding `S=C(N/N=C/c1ccccc1)N1CCOCC1`, the manual score was 0.5.

Turning to `COc1cccc(NC(=O)CSc2nnc(-c3ccoc3C)n2-c2ccccc2)c1`, the manual score is -0.5.

On to `O=C(NNC(=S)Nc1cccc2ccccc12)c1cccc(Br)c1`, for which the manual score is 1 (active).

`Cc1cc(C)c2nc(SCC(=O)NCCC3=CCCCC3)cc(C)c2c1`: the manual score was 1 (active).

Take `COc1ccc(OC)c(-c2c3cc(O)c(=O)cc-3oc3cc(O)c(O)cc23)c1`: the manual score was 0.

With `CSC1=N/C(=C\c2ccc(Br)o2)C(=O)S1`, the manual score was 0.

Take `O=C(NC(=S)N1CCN(c2ccc(Cl)cc2[N+](=O)[O-])CC1)c1ccco1`: the manual score is 1 (active).

As for `C/C(=N\NC(=O)c1ccccc1O)c1ccc(Br)s1`, the manual score is 0.5.

Consider `COc1ccc(S(=O)(=O)N(CC(=O)N2CCN(c3ccccc3)CC2)c2ccccc2)cc1`, for which the manual score was 0.

As for `Cc1cccc(NC(=O)CN(c2ccc(C(C)C)cc2)S(=O)(=O)c2c(C)nn(C)c2C)n1`, the manual score was -0.5.

`Cc1cc(=O)n2[nH]c(C)c(-c3ccccc3)c2n1`: the manual score is 0.5.

In the case of `COc1ccc(OCCCN2CCCCCC2)cc1`, the manual score was 0.

For `O=C1/C(=C\c2ccccn2)SC(=S)N1Nc1ncc(C(F)(F)F)cc1Cl`, the manual score is 0.

As for `O=C(NC(Nc1nc2ccc([N+](=O)[O-])cc2s1)(C(F)(F)F)C(F)(F)F)c1ccccc1`, the manual score was 1 (active).

Consider `S=C1NC(c2ccccc2)=NCN1c1ccc(Cl)cc1`, for which the manual score is 0.5.

As to `COc1ccc(CN2CCNC(=O)C2CC(=O)O)cc1OC` (stereo not drawn), the manual score is 0.

In the case of `CCCCN(CCCC)C(=O)CSc1nnc2n(C)c(=O)c3c4c(sc3n12)CCCC4`, the manual score was -0.5.

For the compound `CC1(C)CC(=S)Nc2ccccc2S1`, the manual score was 0.

As for `CC1CCN(c2ccc(NC(=S)NC(=O)c3ccco3)cc2)CC1`, the manual score was 0.

In the case of `CC(C)CNC(=S)NC(=O)c1ccc(Cl)cc1Cl`, the manual score is 1 (active).

`Cc1oc(-c2cccc(Cl)c2)nc1CN1CCCC(C(=O)NCc2ccco2)C1` (stereo not drawn): the manual score was -1 (active).

Regarding `Cn1sc(NC(=O)c2cccc(Cl)c2)nc1=O`, the manual score is 0.

Turning to `CC1CCCCN1Cc1nc2c(c(=O)n(C)c(=O)n2C)n1CCc1ccccc1` (stereo not drawn), the manual score was -1 (active).

As to `COC(=O)CSC1=NS(=O)(=O)c2ccccc21`, the manual score is -1 (active).

For the compound `CCOP(=O)(c1ccccc1)c1nc(-c2ccccc2C)oc1N1CCCCC1` (stereo not drawn), the manual score is -1 (active).

As to `COC(=O)c1ccccc1NC(=S)NC(=O)COc1ccccc1`, the manual score is 1 (active).

`c1ccc(Cc2nnc(-c3ccccc3)o2)cc1`: the manual score is 0.

`CCOC(=O)C1=C(c2ccccc2)NC(SC)=C(C#N)C1c1ccco1` (stereo not drawn): the manual score is 0.

With `O=C(c1ccc2c(=O)n(C3CCCC3)c(=S)[nH]c2c1)N1CCc2ccccc21`, the manual score is 0.

As to `CCCCc1cc(=O)oc2cc(C)cc(O)c12`, the manual score is -1 (active).

As for `COC(=O)c1sccc1NC(=O)CSc1ccccc1NS(=O)(=O)c1ccccc1Cl`, the manual score was 0.

`CCCCOc1ccccc1C1C(C(=O)OC)=C(C)N(C)C(C)=C1C(=O)OC`: the manual score is -1 (active).

Consider `CCOC(=O)C1=NNC(C(=O)c2ccc(OC)cc2)C1c1ccccc1` (stereo not drawn), for which the manual score is 0.

Regarding `S=c1[nH]ccn1-c1cccc(Cl)c1`, the manual score was 0.

Take `O=C(CSc1nc(-c2ccc(F)cc2)cs1)N1CCOCC1`: the manual score was 0.

With `Fc1cccc2sc(Nc3nnc(-c4ccco4)o3)nc12`, the manual score is 1 (active).

Regarding `Cc1ccc(NCC(=O)Nc2cccc(S(=O)(=O)N(C)C)c2)c(Cl)c1`, the manual score was 0.

Take `COC(=O)c1c(NC(=S)NC(=O)c2ccco2)sc2c1CCCC2`: the manual score is 0.

With `O=C(NC(=S)Nn1cnc2c(cnn2-c2ccccc2)c1=O)c1ccc(Oc2ccccc2)cc1`, the manual score was 0.

With `O=C(CCc1nc(-c2ccccc2F)no1)NCCN1CCN(Cc2ccccc2)CC1`, the manual score was 0.

Regarding `O=C(NCc1ccccc1)c1ccc2c(=O)n(CCCN3CCCC3=O)c(=S)[nH]c2c1`, the manual score is 0.

`Cc1ccc(C)c(N=C2CCCN2Cc2ccccc2)c1C#N`: the manual score is -1 (active).

Turning to `CC(c1ccc(Cl)cc1)n1c(-c2ccc3ccccc3n2)n[nH]c1=S` (stereo not drawn), the manual score was 1 (active).

As to `Cc1ccccc1C(=O)Nc1ccc2nc3n(c(=O)c2c1)CCC3`, the manual score is 0.

As to `CCOc1cc(C)nc(N2CCN(C3CCCCC3)CC2)n1`, the manual score was -1 (active).

Consider `CCc1cccc(NC(=O)CSC2=NS(=O)(=O)c3ccccc32)c1`, for which the manual score is 1 (active).

Regarding `Fc1ccc(NC(=S)Nc2ccccc2OC(F)F)cc1Cl`, the manual score was 1 (active).

In the case of `COC(=O)c1ccc(NC(=O)CSc2nnc(COc3ccccc3)n2C)cc1`, the manual score is 3.

On to `CCCCc1ccc(NC(=S)Nc2ccc(Cl)c(S(=O)(=O)N(C)C)c2)cc1`, for which the manual score was 1 (active).

Take `CC(NC(=O)COc1ccccc1)C(=O)NC1=NCCS1` (stereo not drawn): the manual score is 0.

As to `Cc1ccc(Nc2cc(C)nn2-c2nc(C)cc(=O)[nH]2)cc1`, the manual score is 1 (active).

Regarding `CC(C)c1nc(=S)c2ccccc2[nH]1`, the manual score was 1 (active).

Consider `C/C(=N\NC(=S)NCCc1ccccc1)c1cccs1`, for which the manual score was 3.

In the case of `CCc1cc(C(=O)NNC(=S)Nc2ccccc2C)cs1`, the manual score is 0.
